In the library only some 8% were active in any assay of this set; here they are far more common.
MARV entry inh = inhibitors of Marburg virus binding or cell entry | Potency, µM (top dose mostly 37.8 µM), most hits filed as inhibitors | 1.8% of 300,000 active | Marburg virus pseudotyped entry inhibition, cell reporter | AID 540276; calls by dose curve; tested in HEK293 cells
FMDV antiviral = blocks foot and mouth disease virus. FMDV antiviral cell-based qHTS. Potency, µM (series often up to 57.9 µM), usual class: inhibitors. 1.2% of 410,000 active; calls by dose curve; tested in HEK293T cells; also: read-out not given here; nearly all actives have a fitted effect of over 45% in size
HCMV antiviral = human cytomegalovirus inhibition; HFF cells, HCMV-luciferase reporter, 72 h; stronger effect = lower value; activity change, negative = inhibition, % at 57.5 µM; 4.5% of 410,000 active; AID 1259415; in the data active = activity change below about -60%; inconclusive = no clear call, values can overlap the other calls; inactive = above about -39%
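Human foreskin fibroblasts infected with luciferase-reporter HCMV at MOI 1 PFU/cell, compounds at two doses. Luciferase measured 72 h post infection; normalized to buffer-only basal and Salinomycin (10uM) controls.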
SARS PLpro yeast = blocks SARS-CoV papain-like protease in a yeast assay. S. cerevisiae expressing SARS-CoV PLpro, growth rescue. Potency, µM (titrated, usually from 32.9 µM), actives largely listed as activators. 0.19% of 330,000 active; calls by dose curve; also: nearly all actives have a fitted effect of over 55% in size
Lassa entry inh = blocks Lassa virus binding to or entry into cells. Potency, µM (titrated, usually from 37.9 µM), hits mostly inhibitors. Lassa virus pseudotype entry inhibition, cell reporter. 1.2% of 300,000 active. AID 540256; calls by dose curve; tested in HEK293 cells; also: nearly all actives have a fitted effect of over 50% in size
HCV inh = HCV inhibition; Huh7.5.1 HCVcc-Cre infection, luciferase reporter, 44 h; Potency, µM (titrated, usually from 41.8 µM), actives largely listed as inhibitors; 3.4% of 340,000 active; active = well fitted inhibition curve with a large enough effect; inconclusive = small, poorly fitted or top-dose-only effect, or another doubt; inactive = no such curve, though single readings can be large or run the other way
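Infectious HCV cell culture screen: compound-treated cells (1,000/well, pre-plated 4 h) are infected with HCVcc-Cre at roughly 0.5 moi and grown 44 h. Infection is quantified by luciferase signal after 15 min substrate incubation at room temperature.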
Numbers stand for hits; . = inactive; ? = inconclusive; / = no result shown.

SMILES	MARV entry inh	FMDV antiviral	HCMV antiviral	SARS PLpro yeast	Lassa entry inh	HCV inh
CC1CCC(C(=O)NC(C(=O)OCC(=O)c2ccccc2)C(C)C)CC1 (stereo not drawn)	.	?	.	/	.	/
CCC(C(=O)Nc1cc(F)ccc1F)n1nc(C)c2c(C)n(-c3ccc(C)cc3)nc2c1=O (stereo not drawn)	/	?	-95	.	.	8.9µM
Cc1ccc(-c2csc(C3=C(O)CN(NC(=O)c4ccc([N+](=O)[O-])cc4)C3=N)n2)cc1	.	.	.	.	?	.
Cc1cc(=O)n(Cc2cccc(Br)c2)c2c1c(C)nn2-c1ccccc1	/	.	.	/	.	/
COc1cccc(N2CCN(CC(=O)NC3=Nc4ccccc4N=C(C)C3c3ccccc3)CC2)c1 (stereo not drawn)	?	.	.	.	?	?
CCOC(=O)c1ccc(NC(=S)Nc2ccc3[nH]c(=O)[nH]c3c2)cc1	?	.	.	.	.	.
COc1ccc(Cc2nc(-c3ccc(-n4cccc4)cc3)no2)cc1OC	/	?	?	.	/	10µM
Cn1c(=O)n(Cc2ccccc2)c(=O)c2c1nc1n2CCN1c1ccccc1	/	.	?	/	.	/
Cc1nc2ccc(NC(=O)Cc3ccccc3F)cc2s1	?	.	.	.	/	.
CCCn1nc(C(=O)Nc2nc(-c3ccccn3)cs2)c2ccccc2c1=O	/	?	.	.	/	5.01µM
COc1ccc(-c2noc(CSc3nnc(Cc4ccccc4)n3-c3ccc(Cl)cc3)n2)cc1	?	.	.	.	4.1µM	14µM
CC(C)(C)OC(=O)NCCCC[C@H](NC(=O)c1nc[nH]c1C(=O)NCc1ccc(CNC(=O)OC(C)(C)C)cc1)C(=O)OC(C)(C)C	/	.	.	.	/	?
O=C(O)[C@@H]1C[C@H](CP(=O)(O)O)CCN1	/	.	/	/	/	/
O=C(NCC1CCCO1)c1cccc(Oc2ccc([N+](=O)[O-])cc2)c1 (stereo not drawn)	.	?	-88	?	.	?
Cc1ccc(N/C(N)=N/c2nc(CSc3nnc(C)s3)cc(=O)[nH]2)c(C)c1	/	.	-88	.	/	.
O=C(c1ccccc1)c1ccc(OCCO)cc1	/	.	.	.	/	.
Cc1cnccc1NC(=O)c1cccs1	.	.	-62	.	.	.
O=C(CCl)N(Cc1cc(=O)[nH]c2ccccc12)c1ccccc1	.	14.1µM	-99.6	.	/	?
Cc1cc(/C=N/NC(=O)c2c(Br)cnn2C)c(C)n1-c1cccc(Br)c1	?	?	-65	.	?	.
O=C(N/N=C/c1ccc2c(c1)OCO2)c1ccc2c(c1)OCO2	?	.	.	.	.	.
Cc1cc2c(cc1C)-c1c(ssc1=Nc1ccc(S(N)(=O)=O)cc1)C(C)(C)N2	/	.	.	.	/	13µM
COC(=O)C1(O)CC(c2ccccc2)C(C(=O)c2ccc(Cl)cc2)N1c1ccccc1 (stereo not drawn)	/	/	-77	/	/	/
COc1ccc(F)c(CN2CCOc3ccc(CN4CCC(O)(c5cccnc5)CC4)cc3C2)c1	/	.	/	/	/	/
c1ccc2[nH]c3cc4ncnc4cc3nc2c1	.	.	-87	.	.	.
COc1ccc(-c2oc3c(c2C#CC(C)(C)O)C(OC)CCC3)cc1 (stereo not drawn)	/	.	.	/	/	/
SMILES	MARV entry inh	FMDV antiviral	HCMV antiviral	SARS PLpro yeast	Lassa entry inh	HCV inh
COC(=O)CC=C1c2ccccc2OC[C@@H](OC)[C@H]1C	.	/	/	/	/	/
COc1cccc(/C=C2\SC(=S)N(CCC(=O)NCCc3ccc(O)cc3)C2=O)c1	?	.	-100	.	?	?
O=C(CCSc1ccc(Cl)cc1)c1ccco1	/	.	-64	.	/	?
Cc1nc2cc(NC(=O)[C@@H]3C[C@@H](Sc4ccccn4)CN3Cc3ccc4c(c3)OCCO4)ccc2s1	/	.	/	/	/	/
Cc1cc2ccccc2n1CCNC(=O)c1ccccc1	?	?	?	.	7.94µM	.
Cc1cc(C(=O)Nc2nc(-c3ccccn3)cs2)ccc1[N+](=O)[O-]	?	.	-72.3	.	?	11.2µM
CN(C)C/C=C(/c1ccc(Br)cc1)c1cccnc1	7.1µM	.	.	/	.	?
O=C(O)CC(c1cccc(Cl)c1)n1cccc1 (stereo not drawn)	.	.	.	.	.	11.2µM
COc1cc(N(Cc2ccccc2)Cc2ccccc2)c2ncn(C(C)C)c2c1	/	.	-87.1	.	/	11.2µM
CNCCCCc1cnc(C)c2[nH]c3ccccc3c12	/	.	/	/	/	/
O=[N+]([O-])c1c(NCc2ccccc2)cc(N2CCc3ccccc3C2)c2nonc12	?	.	?	.	.	1.41µM
CC1=C(C(=O)OCC2CCCCC2)C(c2ccc(Cl)cc2Cl)CC(=O)N1 (stereo not drawn)	.	?	.	/	.	/
Cc1cc(C)cc(NS(=O)(=O)c2cnc(Cl)c(Cl)c2)c1	.	.	.	.	.	11µM
O=S(=O)(c1ccc(Cl)cc1)N1CCN(Cc2ccncc2)CC1	.	.	.	.	.	.
CNS(=O)(=O)c1cccc(C(=O)OCC(=O)c2c(N)n(C)c(=O)n(C)c2=O)c1	.	.	.	.	.	?
COc1cc(/C=N/n2c(-c3ccccc3)n[nH]c2=S)cc(OC)c1OC	?	.	.	.	?	.
Cc1nc(NC(=O)CC(C)C)sc1-c1csc(Nc2ccc(Cl)cc2)n1	/	.	.	.	/	7.08µM
Cc1cccc(CNCCn2cc(C(=O)Nc3ccccc3)nn2)c1	/	.	/	/	/	/
CN(CC(=O)Nc1cccc(F)c1)C(=O)Cc1n[nH]c(=O)c2ccccc12	.	.	.	.	.	.
Oc1ccc(NCc2ccc(OCc3ccccc3Cl)cc2)cc1	?	.	.	/	?	/
C(=Cc1c[nH]c2ccccc12)c1nccc2ccccc12	?	.	.	/	?	?
O=C1O[C@@H](c2ccccc2)C[C@@H](O)C(=O)CCCCc2ccccc21	/	.	.	/	/	/
CC(=O)O/N=C/c1c(N2CCOCC2)n(C)c2ccccc12	?	.	-93	.	?	?
COc1ccc(CC(=O)NCc2ccc3c(c2)CCN3C(=O)c2ccc(Cl)cc2)cc1OC	/	?	-67.0	/	11.2µM	/
CCC(=Nc1ccc(OC)cc1OC)c1c(O)n(C)c(=O)n(C)c1=O	?	31.6µM	.	.	.	?
SMILES	MARV entry inh	FMDV antiviral	HCMV antiviral	SARS PLpro yeast	Lassa entry inh	HCV inh
CCOc1ccccc1C(=O)Nc1cc(-c2ccc(C)cc2)no1	?	.	.	/	.	/
Cc1ccc(-n2nc3c(=O)n(CC(=O)NCc4ccccc4)nc(C)c3c2C)cc1	/	.	.	.	/	?
Cc1sc(NC(=O)c2ccco2)c(C(c2cccnc2)N2CCC(C)CC2)c1C (stereo not drawn)	?	18µM	-93	.	21µM	8.9µM
C=C[C@H]1CN2CC[C@H]1C[C@H]2[C@H](OC(=O)OCC)c1ccnc2ccc(OC)cc12	/	.	/	/	/	/
COc1ccc(NC(=O)C2CCN(c3cc(-c4ccccc4)nc4ncnn34)CC2)cc1OC	.	?	-89.4	.	?	.
FC(F)c1nc2ccccc2[nH]1	.	.	.	.	.	.
Cc1onc(-c2ccccc2)c1C(=O)Nc1nnc(C(C)(C)C)s1	.	.	.	.	.	.
Cc1nnc2n(-c3ccccc3)c(=O)c3c4c(sc3n12)C[C@H](C)CC4	.	/	/	/	/	/
